Where a name gives a salt, the structure may show the parent alone. ± gives the standard deviation of the averaged measurements.
Columns and labels:
Experiment in all cases: growth (OD600 after 10 h); higher = more growth (less inhibition)
[1] = tested on: E. coli TESEC Alr+ wild-type control; conditions: compound 0.1 mM; raw OD600 reference: median of DMSO wells 0.241, cell-free background 0.041
Protocol: (§1)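 TESEC Mtb Alr E. coli, or the Alr+ wild-type control, in 384-well plates with Prestwick library compounds at 0.1 mM and 1% DMSO, across arabinose induction levels of 1E3 to 1E7 nM. Growth is read as OD600 after 10 h at 37 °C in triplicate biological replicates.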

E. coli TESEC Mtb Alr [2] = conditions: compound 0.1 mM
Protocol: as §1

E. coli TESEC Mtb Asd = conditions: compound 0.1 mM
Protocol: (§2)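 TESEC E. coli strains in which the native enzyme is deleted and replaced by arabinose-inducible Mtb Asd, DapB, CysH or TrpD, each grown in its selective medium. Strains were screened against the Prestwick library at 0.1 mM and 1% DMSO in 384-well format at low and high arabinose induction. Growth is read as OD600 after 10 h in triplicate.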

E. coli TESEC Mtb DapB = conditions: compound 0.1 mM
Protocol: as §2

[3] = tested on: E. coli TESEC Alr+ wild-type control; conditions: compound 0.1 mM; raw OD600 reference: median of DMSO wells 0.49, cell-free background 0.052
Protocol: (§3)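 TESEC Mtb Alr E. coli (ΔaraC ΔtolC ΔentC Δalr ΔdadX, arabinose-inducible Mtb Alr) or the Alr+ wild-type control strain, grown in defined M9-fructose medium without D-alanine in 96-well plates with Prestwick library compounds at 0.1 mM and 1% DMSO. Low Alr induction is 0.1 µM arabinose and high induction is 10 mM arabinose.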

E. coli TESEC Mtb Alr [4] = conditions: compound 0.1 mM; remark: listed apart in the source
Protocol: as §3

[5] = arabinose 1000 nM, raw OD600 reference: median of DMSO wells 0.294, cell-free background 0.041
[6] = arabinose 10000 nM, raw OD600 reference: median of DMSO wells 0.264, cell-free background 0.041
[7] = arabinose 100000 nM, raw OD600 reference: median of DMSO wells 0.201, cell-free background 0.041
[8] = arabinose 1000000 nM, raw OD600 reference: median of DMSO wells 0.193, cell-free background 0.041
[9] = arabinose 10000000 nM, raw OD600 reference: median of DMSO wells 0.146, cell-free background 0.041
[10] = arabinose induction (level): High, raw OD600 reference: median of DMSO wells 0.331, cell-free background 0.041
[11] = arabinose induction (level): Low, raw OD600 reference: median of DMSO wells 0.417, cell-free background 0.041
[12] = arabinose induction (level): High, raw OD600 reference: median of DMSO wells […], cell-free background 0.041
[13] = arabinose induction (level): Low, raw OD600 reference: median of DMSO wells 0.227, cell-free background 0.041
[14] = arabinose 100 nM, raw OD600 reference: median of DMSO wells 0.413, cell-free background 0.052
[15] = arabinose 10000000 nM, raw OD600 reference: median of DMSO wells […], cell-free background 0.052

| SMILES | growth [1] | growth (E. coli TESEC Mtb Alr [2]; [5]) | growth (E. coli TESEC Mtb Alr [2]; [6]) | growth (E. coli TESEC Mtb Alr [2]; [7]) | growth (E. coli TESEC Mtb Alr [2]; [8]) | growth (E. coli TESEC Mtb Alr [2]; [9]) | growth (E. coli TESEC Mtb Asd; [10]) | growth (E. coli TESEC Mtb Asd; [11]) | growth (E. coli TESEC Mtb DapB; [12]) | growth (E. coli TESEC Mtb DapB; [13]) | growth [3] | growth (E. coli TESEC Mtb Alr [4]; [14]) | growth (E. coli TESEC Mtb Alr [4]; [15]) |
| --- | --- | --- | --- | --- | --- | --- | --- | --- | --- | --- | --- | --- | --- |
| CN[C@@H]1[C@@H](O)[C@@H](O[C@@H]2[C@@H](O)[C@H](O[C@H]3OC(CN)=CC[C@H]3N)[C@@H](N)C[C@H]2N)OC[C@]1(C)O [Sisomicin sulfate] | 0.0439 ± 0.00085 | 0.04797 ± 0.00015 | 0.0404 ± 0.00055 | 0.0483 ± 0.00072 | 0.0422 ± 0.00046 | 0.0657 ± 0.002 | 0.075 ± 0.0066 | 0.107 ± 0.055 | 0.144 ± 0.032 | 0.0843 ± 0.01 | 0.198 ± 0.21 | 0.231 ± 0.15 | 0.3071 ± 0.0019 |
| NC(=O)N/N=C/c1ccc([N+](=O)[O-])o1 [Nitrofural] | 0.044 ± 0.00072 | 0.0426 ± 0.00078 | 0.04193 ± 0.00015 | 0.044 ± 0.0018 | 0.042 ± 0.00045 | 0.0427 ± 0.00084 | 0.0898 ± 0.0054 | 0.0756 ± 0.0054 | 0.11 ± 0.0086 | 0.145 ± 0.016 | 0.0529 ± 0.0016 | 0.0532 ± 0.0056 | 0.0522 ± 0.00076 |
| CC1(C)S[C@@H]2[C@H](NC(=O)[C@H](C(=O)O)c3ccsc3)C(=O)N2[C@H]1C(=O)O [Ticarcillin sodium] | 0.256 ± 0.0056 | 0.296 ± 0.0051 | 0.28 ± 0.0035 | 0.2 ± 0.031 | 0.226 ± 0.0051 | 0.142 ± 0.0031 | 0.331 ± 0.056 | 0.305 ± 0.0068 | 0.178 ± 0.0019 | 0.196 ± 0.019 | 0.577 ± 0.095 | 0.419 ± 0.0051 | 0.354 ± 0.0093 |
| CCCCCN(CCCCC)C(=O)C(CCC(=O)O)NC(=O)c1ccc(Cl)c(Cl)c1 (configuration not stated) [Lorglumide sodium salt] | 0.152 ± 0.0035 | 0.158 ± 0.01 | 0.114 ± 0.0014 | 0.158 ± 0.0084 | 0.0691 ± 0.00087 | 0.125 ± 0.0012 | 0.194 ± 0.019 | 0.162 ± 0.0069 | 0.153 ± 0.015 | 0.243 ± 0.015 | 0.104 ± 0.002 | 0.302 ± 0.17 | 0.161 ± 0.025 |
| C[C@]12CC[C@@H]3c4ccc(OS(=O)(=O)O)cc4CC[C@H]3[C@@H]1CCC2=O [Estropipate] | 0.229 ± 0.0082 | 0.277 ± 0.011 | 0.251 ± 0.0064 | 0.177 ± 0.011 | 0.151 ± 0.011 | 0.127 ± 0.0018 | 0.301 ± 0.023 | 0.413 ± 0.039 | 0.194 ± 0.016 | 0.195 ± 0.013 | 0.534 ± 0.11 | 0.41 ± 0.0049 | 0.267 ± 0.0063 |
| CC(C)(CO)C(O)C(=O)NCCCO (configuration not stated) [Panthenol (D)] | 0.261 ± 0.0085 | 0.296 ± 0.01 | 0.261 ± 0.0092 | 0.216 ± 0.053 | 0.192 ± 0.0077 | 0.147 ± 0.0069 | 0.357 ± 0.034 | 0.409 ± 0.043 | 0.185 ± 0.0037 | 0.219 ± 0.024 | 0.5 ± 0.047 | 0.406 ± 0.011 | 0.287 ± 0.13 |
| C[N+](C)(C)CCOC(N)=O [Carbachol] | 0.251 ± 0.0053 | 0.309 ± 0.014 | 0.284 ± 0.02 | 0.177 ± 0.0065 | 0.186 ± 0.006 | 0.164 ± 0.0027 | 0.475 ± 0.0086 | 0.438 ± 0.051 | 0.194 ± 0.0084 | 0.26 ± 0.028 | 0.492 ± 0.011 | 0.409 ± 0.023 | 0.364 ± 0.014 |
| CN1CCC(OC(c2ccccc2)c2ccccc2)CC1 [Diphenylpyraline hydrochloride] | 0.221 ± 0.013 | 0.294 ± 0.021 | 0.256 ± 0.0056 | 0.162 ± 0.0083 | 0.141 ± 0.0025 | 0.1486 ± 0.0014 | 0.237 ± 0.035 | 0.461 ± 0.077 | 0.211 ± 0.013 | 0.246 ± 0.0048 | 0.47 ± 0.021 | 0.4078 ± 0.0034 | 0.303 ± 0.015 |
| CCCCc1oc2ccccc2c1C(=O)c1cc(I)c(OCCN(CC)CC)c(I)c1 [Amiodarone hydrochloride] | 0.263 ± 0.01 | 0.325 ± 0.0083 | 0.324 ± 0.0065 | 0.193 ± 0.0069 | 0.177 ± 0.0065 | 0.153 ± 0.0059 | 0.284 ± 0.017 | 0.338 ± 0.033 | 0.185 ± 0.0075 | 0.227 ± 0.0068 | 0.58 ± 0.025 | 0.424 ± 0.057 | 0.316 ± 0.044 |
| CCN(CC)CCNC(C(=O)OCCC(C)C)c1ccccc1 (configuration not stated) [Camylofine chlorhydrate] | 0.198 ± 0.0073 | 0.254 ± 0.0087 | 0.261 ± 0.0027 | 0.208 ± 0.017 | 0.156 ± 0.0056 | 0.148 ± 0.0031 | 0.228 ± 0.046 | 0.372 ± 0.11 | 0.153 ± 0.013 | 0.171 ± 0.016 | 0.559 ± 0.084 | 0.406 ± 0.012 | 0.341 ± 0.012 |
| C[C@@H]1C[C@H]2[C@@H]3C[C@H](F)C4=CC(=O)C=C[C@]4(C)[C@@]3(Cl)[C@@H](O)C[C@]2(C)[C@H]1C(=O)COC(=O)C(C)(C)C [Clocortolone pivalate] | 0.24 ± 0.0038 | 0.307 ± 0.0044 | 0.29 ± 0.013 | 0.206 ± 0.031 | 0.2 ± 0.027 | 0.151 ± 0.0033 | 0.198 ± 0.0099 | 0.322 ± 0.059 | 0.21 ± 0.0076 | 0.254 ± 0.0078 | 0.477 ± 0.013 | 0.433 ± 0.0058 | 0.377 ± 0.017 |
| CC(Oc1c(Cl)cccc1Cl)C1=NCCN1 (configuration not stated) [Lofexidine] | 0.211 ± 0.008 | 0.27 ± 0.0089 | 0.259 ± 0.016 | 0.179 ± 0.015 | 0.172 ± 0.0071 | 0.139 ± 0.0016 | 0.261 ± 0.069 | 0.464 ± 0.093 | 0.205 ± 0.013 | 0.206 ± 0.012 | 0.555 ± 0.044 | 0.406 ± 0.0098 | 0.331 ± 0.032 |
| C[C@H]1NC(=O)NC1=O [Methylhydantoin-5-(D)] | 0.257 ± 0.0085 | 0.323 ± 0.014 | 0.268 ± 0.005 | 0.2 ± 0.019 | 0.186 ± 0.0032 | 0.156 ± 0.0032 | 0.46 ± 0.085 | 0.467 ± 0.0073 | 0.202 ± 0.012 | 0.244 ± 0.012 | 0.607 ± 0.018 | 0.405 ± 0.015 | 0.321 ± 0.015 |
| c1ccc2c(c1)CCCC2C1=NCCN1 (configuration not stated) [Tetrahydrozoline hydrochloride] | 0.237 ± 0.0097 | 0.297 ± 0.012 | 0.247 ± 0.0046 | 0.184 ± 0.015 | 0.174 ± 0.0044 | 0.14 ± 0.0055 | 0.435 ± 0.062 | 0.437 ± 0.03 | 0.203 ± 0.018 | 0.226 ± 0.031 | 0.479 ± 0.063 | 0.4131 ± 0.0035 | 0.343 ± 0.01 |

Reference: the supplement of paper PMC9262897, “Low-cost anti-mycobacterial drug discovery using engineered E. coli” (Nature Communications, 2022)
